Source: PubChem BioAssay (NCATS)
Results filed as inconclusive are left out. Entries that show only a call come without a potency. The source holds several records for some structures; these can differ, active in one and inactive in another. Calls of active or inactive are those of the source. Calls follow the shape of the dose curve; as a rule, active = well fitted cell-killing curve with a large enough effect; inconclusive = small, poorly fitted or top-dose-only effect, or effect the other way; inactive = flat fitted curve, though single readings scatter. Non-standard residues stand in square brackets, D forms with d. Residues, ends and D or L forms follow the SMILES beside them. *: point of attachment. Sta = CC(C)C[C@H](N)[C@@H](O)CC(=O)O; Isovaleryl = CC(C)CC(=O)*

system: Tov-21-G; test: Primary qHTS to identify gynecologic anti-cancer compounds using libraries of approved drugs and bioactive compounds (AID 1345084); settings: Gynecologic cancer cell panel viability, ATPlite luminescence, 48 h; series mostly up to 57.5 µM; also: nearly all actives have a fitted effect of over 55% in size
Outline: (§1)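 Measured: luminescence after ATPlite addition (15 min, RT). Exposure: 48 h, 37 C, 5% CO2.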
Potency is read from the fitted curve at half-maximal effect.

Row | Structure (SMILES) | Potency
1 | O=C(NCC1CCCCN1)c1cc(OCC(F)(F)F)ccc1OCC(F)(F)F (centres undefined) | inactive
2 | O=C(OC1C[C@H]2CC[C@@H](C1)[N+]21CCCC1)C(O)(c1ccccc1)c1ccccc1 (some centres undefined) | inactive
3 | CCC(C)(Oc1ccc(C2(c3ccc(OC(C)(CC)C(=O)O)cc3)CCCCC2)cc1)C(=O)O (centres undefined) | inactive
4 | Oc1ccc(OCc2ccccc2)cc1 | inactive
5 | CCOC(=O)c1c(C)n(C)c2ccc(O)cc12 | inactive
6 | CC(C)c1nc(CN(C)C(=O)N[C@H](C(=O)N[C@@H](Cc2ccccc2)C[C@H](O)[C@H](Cc2ccccc2)NC(=O)OCc2cncs2)C(C)C)cs1 | inactive
7 | N=C(N)c1ccc2cc(OC(=O)c3ccc(N=C(N)N)cc3)ccc2c1 | inactive
8 | Cc1cc(=O)oc2cc(O)ccc12 | inactive
9 | c1cnc2cc3c(cc2n1)C1CNCC3C1 | inactive
10 | Clc1ccc(C(Cn2ccnc2)OCc2ccsc2Cl)c(Cl)c1 (centres undefined) | inactive
11 | CN(C)C(=O)COC(=O)Cc1ccc(OC(=O)c2ccc(N=C(N)N)cc2)cc1 | inactive
12 | CC1=C(C)C(=O)C(C(CCCCCC(=O)O)c2ccccc2)=C(C)C1=O (centres undefined) | inactive
13 | Cn1c(NCCN(CCO)CCCc2ccc([N+](=O)[O-])cc2)cc(=O)n(C)c1=O | inactive
14 | O=C(O)c1cn(-c2ccc(F)cc2)c2cc(N3CCNCC3)c(F)cc2c1=O | inactive
15 | CC(C)[C@H](N)C(=O)OCCOCn1cnc2c(=O)[nH]c(N)nc21 | inactive
16 | Nc1ccc(S(N)(=O)=O)cc1 | inactive
17 | COc1cc(OC)c(C(=O)CCCN2CCCC2)c(OC)c1 | inactive

Row | Structure (SMILES) | Potency
18 | CC1(C)CCC(C)(C)c2cc(NC(=O)c3ccc(C(=O)O)cc3)ccc21 | inactive
19 | O=C(c1ccccc1)c1ccc2n1CCC2C(=O)O (centres undefined) | inactive
20 | O=C(O)CCNC(=O)c1ccc(N=Nc2ccc(O)c(C(=O)O)c2)cc1 | inactive
21 | CN(C)c1ccc(O)c2c1C[C@H]1C[C@H]3[C@H](N(C)C)C(=O)C(C(N)=O)=C(O)[C@@]3(O)C(=O)C1=C2O | inactive
22 | CNC[C@H](O)c1ccc(O)c(O)c1 | inactive
23 | COc1cc2nc(N3CCN(C(=O)C4CCCO4)CC3)nc(N)c2cc1OC (centres undefined) | inactive
24 | CCC[C@@H]1C[C@@H](C(=O)N[C@@H]([C@H]2O[C@H](SC)[C@H](O)[C@@H](O)[C@H]2O)[C@@H](C)O)N(C)C1 | inactive
25 | CCC1=C(C)CN(C(=O)NCCc2ccc(S(=O)(=O)NC(=O)NC3CCC(C)CC3)cc2)C1=O (centres undefined) | inactive
26 | Nc1ncn([C@H]2C[C@H](O)[C@@H](CO)O2)c(=O)n1 | inactive
27 | CCCc1cc(=O)[nH]c(=S)[nH]1 | inactive
28 | CC(C)CC(=O)N[C@H](C(=O)N[C@H](C(=O)N[C@@H](CC(C)C)[C@@H](O)CC(=O)N[C@@H](C)C(=O)N[C@@H](CC(C)C)[C@@H](O)CC(=O)O)C(C)C)C(C)C (Isovaleryl-VV[Sta]A[Sta]-OH) | inactive
29 | COCCCN1CCC(NC(=O)c2cc(Cl)c(N)c3c2OCC3)CC1 | inactive
30 | CC1=C(C(=O)O)N2C(=O)[C@@H](NC(=O)[C@H](N)C3=CCC=CC3)[C@H]2SC1 | inactive
31 | CC(=O)Nc1ccc(O)cc1 | inactive
32 | COc1cc2c(N3CCN(C(=O)Nc4ccc(OC(C)C)cc4)CC3)ncnc2cc1OCCCN1CCCCC1 | inactive
33 | CS(=O)(=O)OCCCCOS(C)(=O)=O | inactive
34 | Nc1cc(C(Cl)=C(Cl)Cl)c(S(N)(=O)=O)cc1S(N)(=O)=O | inactive

system: Tov112D; test: as above; settings: Gynecologic cancer cell panel viability, ATPlite luminescence, 48 h; series mostly up to 57.5 µM
Outline: as §1

Row | Structure (SMILES) | Potency
35 | O=C(NCC1CCCCN1)c1cc(OCC(F)(F)F)ccc1OCC(F)(F)F (centres undefined) | inactive
36 | O=C(OC1C[C@H]2CC[C@@H](C1)[N+]21CCCC1)C(O)(c1ccccc1)c1ccccc1 (some centres undefined) | inactive
37 | CCC(C)(Oc1ccc(C2(c3ccc(OC(C)(CC)C(=O)O)cc3)CCCCC2)cc1)C(=O)O (centres undefined) | inactive
38 | Oc1ccc(OCc2ccccc2)cc1 | inactive
39 | CCOC(=O)c1c(C)n(C)c2ccc(O)cc12 | inactive
40 | CC(C)c1nc(CN(C)C(=O)N[C@H](C(=O)N[C@@H](Cc2ccccc2)C[C@H](O)[C@H](Cc2ccccc2)NC(=O)OCc2cncs2)C(C)C)cs1 | inactive
41 | N=C(N)c1ccc2cc(OC(=O)c3ccc(N=C(N)N)cc3)ccc2c1 | inactive
42 | Cc1cc(=O)oc2cc(O)ccc12 | inactive
43 | c1cnc2cc3c(cc2n1)C1CNCC3C1 | inactive
44 | Clc1ccc(C(Cn2ccnc2)OCc2ccsc2Cl)c(Cl)c1 (centres undefined) | inactive
45 | CN(C)C(=O)COC(=O)Cc1ccc(OC(=O)c2ccc(N=C(N)N)cc2)cc1 | inactive
46 | CC1=C(C)C(=O)C(C(CCCCCC(=O)O)c2ccccc2)=C(C)C1=O (centres undefined) | inactive
47 | Cn1c(NCCN(CCO)CCCc2ccc([N+](=O)[O-])cc2)cc(=O)n(C)c1=O | inactive
48 | O=C(O)c1cn(-c2ccc(F)cc2)c2cc(N3CCNCC3)c(F)cc2c1=O | inactive
49 | CC(C)[C@H](N)C(=O)OCCOCn1cnc2c(=O)[nH]c(N)nc21 | inactive
50 | Nc1ccc(S(N)(=O)=O)cc1 | inactive
51 | COc1cc(OC)c(C(=O)CCCN2CCCC2)c(OC)c1 | inactive
52 | O=C(NOCC1CC1)c1ccc(F)c(F)c1Nc1ccc(I)cc1Cl | 28.2 µM (active) and inactive

Row | Structure (SMILES) | Potency
53 | CC1(C)CCC(C)(C)c2cc(NC(=O)c3ccc(C(=O)O)cc3)ccc21 | inactive
54 | O=C(c1ccccc1)c1ccc2n1CCC2C(=O)O (centres undefined) | inactive
55 | O=C(O)CCNC(=O)c1ccc(N=Nc2ccc(O)c(C(=O)O)c2)cc1 | inactive
56 | CN(C)c1ccc(O)c2c1C[C@H]1C[C@H]3[C@H](N(C)C)C(=O)C(C(N)=O)=C(O)[C@@]3(O)C(=O)C1=C2O | inactive
57 | CNC[C@H](O)c1ccc(O)c(O)c1 | inactive
58 | COc1cc2nc(N3CCN(C(=O)C4CCCO4)CC3)nc(N)c2cc1OC (centres undefined) | inactive
59 | CCC[C@@H]1C[C@@H](C(=O)N[C@@H]([C@H]2O[C@H](SC)[C@H](O)[C@@H](O)[C@H]2O)[C@@H](C)O)N(C)C1 | inactive
60 | CCC1=C(C)CN(C(=O)NCCc2ccc(S(=O)(=O)NC(=O)NC3CCC(C)CC3)cc2)C1=O (centres undefined) | inactive
61 | CCCc1cc(=O)[nH]c(=S)[nH]1 | inactive
62 | CC(C)CC(=O)N[C@H](C(=O)N[C@H](C(=O)N[C@@H](CC(C)C)[C@@H](O)CC(=O)N[C@@H](C)C(=O)N[C@@H](CC(C)C)[C@@H](O)CC(=O)O)C(C)C)C(C)C (Isovaleryl-VV[Sta]A[Sta]-OH) | inactive
63 | COCCCN1CCC(NC(=O)c2cc(Cl)c(N)c3c2OCC3)CC1 | inactive
64 | CC1=C(C(=O)O)N2C(=O)[C@@H](NC(=O)[C@H](N)C3=CCC=CC3)[C@H]2SC1 | inactive
65 | CC(=O)NC[C@H]1CN(c2ccc(N3CCOCC3)c(F)c2)C(=O)O1 | inactive
66 | CC(=O)Nc1ccc(O)cc1 | inactive
67 | COc1cc2c(N3CCN(C(=O)Nc4ccc(OC(C)C)cc4)CC3)ncnc2cc1OCCCN1CCCCC1 | inactive
68 | CS(=O)(=O)OCCCCOS(C)(=O)=O | inactive
69 | Nc1cc(C(Cl)=C(Cl)Cl)c(S(N)(=O)=O)cc1S(N)(=O)=O | inactive
